Shiga toxin inh: A qHTS for Small Molecule Inhibitors of Shiga Toxin. hit rate 9.2% among 290,000. AID 2315, 2010. inhibition, % at 38.7 µM. Vero cells, Shiga toxin protein synthesis inhibition reporter; in the data active = inhibition mostly above about 28%, no sharp cut-off; inactive = mostly below about 43%; note: 0% is about no effect
Vaccinia mCherry: qHTS for Stage-Specific Inhibitors of Vaccinia Orthopoxvirus: mCherry Reporter Primary qHTS | Vaccinia virus mCherry reporter infection, fluorescence | Potency, µM (doses to about 36.5 µM), without a hit: at the top dose activity change, negative = inhibition, usual class: inhibitors | hit rate 0.63% among 310,000; calls by dose curve; tested in A549 cells; note: potency is the fitted concentration of half-maximal effect; % is set by controls: 0 for no effect and ±100 for the full control effect; nearly all actives have a fitted effect of over 35% in size
LASV entry inh: qHTS for Inhibitors of binding or entry into cells for Lassa Virus. Potency, µM (highest dose often 37.9 µM), without a hit: at the top dose activity change, negative = inhibition, hits mostly inhibitors. hit rate 1.2% among 300,000. Lassa virus pseudotype entry inhibition, cell reporter; calls by dose curve; tested in HEK293 cells; note: potency is the fitted concentration of half-maximal effect; % is set by controls: 0 for no effect and ±100 for the full control effect; nearly all actives have a fitted effect of over 50% in size
Vaccinia Venus: qHTS for Stage-Specific Inhibitors of Vaccinia Orthopoxvirus: Venus Reporter Primary qHTS; Vaccinia virus Venus reporter expression, fluorescence; Potency, µM (top dose mostly 36.5 µM), for inactives: top-dose activity change, negative = inhibition, hits mostly inhibitors; hit rate 0.46% among 330,000; AID 720580, 2013; calls by dose curve; tested in A549 cells; note: potency is the fitted concentration of half-maximal effect; % is set by controls: 0 for no effect and ±100 for the full control effect; nearly all actives have a fitted effect of over 30% in size
CHX counter: Cycloheximide Counterscreen for Small Molecule Inhibitors of Shiga Toxin; max response, %; AID 2314, 2010; cell reporter, cycloheximide protein synthesis inhibition counterscreen; hit rate 12% among 300,000; in the data active = max response mostly above about 13%, no sharp cut-off; inactive = mostly below about 14%; note: read at 38.3 µM for the half of the compounds with a filed dose; 0% is about no effect
Marburg entry inh: qHTS for inhibitors of binding or entry into cells for Marburg Virus; Marburg virus pseudotyped entry inhibition, cell reporter; Potency, µM (titrated, usually from 37.8 µM), inactives show at the highest dose activity change, negative = inhibition, hits mostly inhibitors; hit rate 1.8% among 300,000; AID 540276, 2011; calls by dose curve; tested in HEK293 cells; note: potency is the fitted concentration of half-maximal effect; % is set by controls: 0 for no effect and ±100 for the full control effect
* hit, by the source's call; i = inactive; ? = inconclusive; . = no result shown; ! = not active in a repeat; [ ] = another dose, or the depositor's remark. The full list was thinned out, with hits kept by preference.

SMILES	Shiga toxin inh	Vaccinia mCherry	LASV entry inh	Vaccinia Venus	CHX counter	Marburg entry inh
COc1ccc(OCc2cc(C(=O)NCCN3CCCc4ccccc43)no2)c(Cl)c1	15.4	-12.8%	?	-25.0%	15.7*	-24.9%
COC(=O)c1ccc(Cn2nnc3sc4c(c3c2=O)CCC(C)C4)cc1 (configuration not stated)	.	-8.2%	4.0%[46.1 µM]	-5.9%	.	?
O=C(NNC(=O)C1CC=CCC1C(=O)O)c1cccs1 (configuration not stated)	34.5	-5.3%	9.5%	-1.5%	15.3	1.2%[46.1 µM]
Cc1ccc(NC(=S)N2CCC(c3ccccc3)C2)c(Cl)c1 (configuration not stated)	72.2*	-15.2%	10µM*	-9.4%	18.7	?
Cc1cc(C(=O)Nc2c(F)cc(F)cc2Br)no1	25.9	.	5.9%	.	13.6*	10.0%
Cc1cc(OCC(=O)c2cccc(C(F)(F)F)c2)n2cnnc2n1	-7.6	-15.8%	-0.8%[46.1 µM]	2.7%	-2.5	9.1%[46.1 µM]
Cc1cc(C)cc(OCc2nc(-c3cccnc3)no2)c1	-7.9	-9.5%	2.5%[46.1 µM]	-4.6%	-5.0	-12.0%[46.1 µM]
Cc1ccc(NC(=S)NCc2ccccc2)c(C)c1	63.7	i	-18.2%	-2.6%	10.0*	-3.9%
O=C1NN(c2ccccc2)C(=O)/C1=C/c1coc2ccccc2c1=O	54.1*	-11.2%	?	-5.2%	81.1*	?
C/C(CC(=O)Nc1ccc(N(C)C)cc1)=N\NC(=O)c1ccccn1	98.2*	.	-3.8%	-10.1%	33.1*	?
O=C(NCc1ccccc1F)c1cccs1	26.3	.	0.1%	.	-2.0	11.4%
COc1ccc(Cc2nnc(NC(=O)Nc3cccc(OC)c3)s2)cc1	-5.3	-11.1%	-27.7%	-10.1%	-5.6	-0.5%
CC1(C)CSC(=NCCc2ccccc2)N1	53.9*	-1.4%	?	-6.6%	14.2*	28.4%[46.1 µM]
O=C(O)CC/C(=N/NC(=O)CNC(=O)C(c1ccccc1)c1ccccc1)c1ccccc1	-4.9	-16.3%	.	-12.5%	1.2	.
CCc1ccc(CN(C)C(=O)CCc2nnc(Cc3cccc(C)c3)o2)nc1	22.6	-22.6%	4.9%[46.1 µM]	-7.6%	1.8	5.6%[46.1 µM]
O=C(Cc1cccs1)N(Cc1cccs1)C1(C(=O)NC2CCCC2)CCCCC1	-1.6	.	4.6%	.	1.0	-29.9%
CC(=O)Oc1ccc(/C=C/c2nc3ccccc3c(=O)o2)cc1	-32.7	-7.5%	?	-19.5%	-1.8	?
Cc1ccc(NCC(=O)c2ccc([N+](=O)[O-])cc2)cc1	85.3*	-0.3%	-0.9%	45.6%	42.8*	?
CCCCN(C(=O)c1ccc(S(=O)(=O)N2CCCC2)cc1)C1CCS(=O)(=O)C1 (configuration not stated)	.	-12.8%	0.5%	-15.9%	.	12.9%
O=C(c1cnsn1)N1CCC(CO)(Cc2cccc(F)c2)CC1	67.2*	i	27.1%	-11.2%	53.8*	?
COc1ccccc1N1CCN(c2ncnc3c2cnn3-c2cc(Cl)ccc2C)CC1	.	10µM*	-8.1%[46.1 µM]	10µM*	.	.
C=CCn1c(SCC(=O)Nc2sccc2C(N)=O)nc2ccc(Cl)cc2c1=O	-14.8	.	?	?	11.4	?
O=C(Cc1cccs1)NCc1cc(Cl)cc(Cl)c1	51.6*	-0.2%	?	-9.6%	44.1*	?
CCC[C@H]1COCCS(=O)(=O)N1Cc1ccc(F)cc1	.	-21.7%	.	-15.9%	.	.
CCOC(=O)/C(=N\Nc1ccccc1Cl)N1CCN(Cc2ccccc2)CC1	-13.1	i	-3.4%	-2.6%	20.5*	-3.0%
SMILES	Shiga toxin inh	Vaccinia mCherry	LASV entry inh	Vaccinia Venus	CHX counter	Marburg entry inh
Cn1c(SCc2ccccn2)nnc1-c1ccccc1	103.5*	i	5.5%[46.1 µM]	-0.9%	36.3*	19.7%[46.1 µM]
COc1cc2c(cc1OC)CN(C(=O)[C@@H]1C[C@H](NCc3cn(C)c4ccccc34)CN1C1Cc3ccccc3C1)CC2	.	-0.7%	.	1.1%	.	.
C/C(Cn1nnc([N+](=O)[O-])n1)=N\NC(=O)c1ccncc1	12.7	?	?	?	-1.3	?
C/C(=N\NC(=O)CCc1ccccc1)C1C(=O)c2ccccc2C1=O	66.9*	?	?	?	24.1*	?
COc1cc(C(c2c(C)[nH][nH]c2=O)c2c(C)[nH][nH]c2=O)ccc1OC(=O)c1cccc([N+](=O)[O-])c1	-11.6	.	-11.7%	-8.4%	-1.2	-3.8%
CSc1nsc(NC(=O)OCc2ccc(Cl)cc2)n1	12.3	.	.	.	11.2	.
Cc1cccc(N=Nc2c(C)nn(-c3ccccc3)c2N)c1C	71.8*	-24.1%	-1.5%	-11.0%	76.8*	-21.3%
COc1ccc(CN=Cc2c(O)[nH]c3ccccc23)cc1	25.2*	-23.2%	-23.8%	-7.5%	26.9*	?
